In paper PMC7862700, “An all-to-all approach to the identification of sequence-specific readers for epigenetic DNA modifications on cytosine”:

Assays:
Experiment in all cases: DAPPL (digital affinity profiling via proximity ligation, sequencing); 10 mM Tris-HCl pH 7.5, 50 mM NaCl, 1 mM DTT, 4% glycerol, room temperature, 30 min; GST-TFs on glutathione beads, 16-mer random dsDNA library, 0.1% formaldehyde crosslink after washing; high values mean tight binding
Conditions in all cases: protein: recombinant; tags: N-terminal GST; dsDNA, one strand shown
SPIC = molecular target: T1, SPIC (Homo sapiens, UniProt Q8N5J4 1-248)
T1 sequence: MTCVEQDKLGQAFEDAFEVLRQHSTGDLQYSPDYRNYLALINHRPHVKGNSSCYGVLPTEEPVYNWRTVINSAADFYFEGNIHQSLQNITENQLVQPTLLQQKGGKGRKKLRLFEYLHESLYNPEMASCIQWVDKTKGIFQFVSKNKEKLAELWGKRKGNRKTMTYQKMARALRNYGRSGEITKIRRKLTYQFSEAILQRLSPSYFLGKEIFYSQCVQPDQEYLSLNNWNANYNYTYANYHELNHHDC
Procedure, shortened: (§1)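 In yeast, human transcription factors were expressed with a GST fusion, then pulled down on glutathione beads and given DNA barcodes. Pooled with a tag-only sample, they were exposed to 200 nmole of a 16-mer random double-stranded DNA library (Tris/NaCl/DTT/glycerol buffer, room temperature, 30 min), washed, crosslinked with 0.1% formaldehyde, proximity-ligated using BsaI/T4 ligase for 1 h at 37 °C, PCR-amplified and read on an Illumina NextSeq500. Each hexamer's frequency of reads for a factor, divided by the matching frequency for the tag-only sample, gives the binding signal.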

ELK4 = molecular target: T2, ELK4 (Homo sapiens, UniProt P28324-2 1-405)
T2 sequence: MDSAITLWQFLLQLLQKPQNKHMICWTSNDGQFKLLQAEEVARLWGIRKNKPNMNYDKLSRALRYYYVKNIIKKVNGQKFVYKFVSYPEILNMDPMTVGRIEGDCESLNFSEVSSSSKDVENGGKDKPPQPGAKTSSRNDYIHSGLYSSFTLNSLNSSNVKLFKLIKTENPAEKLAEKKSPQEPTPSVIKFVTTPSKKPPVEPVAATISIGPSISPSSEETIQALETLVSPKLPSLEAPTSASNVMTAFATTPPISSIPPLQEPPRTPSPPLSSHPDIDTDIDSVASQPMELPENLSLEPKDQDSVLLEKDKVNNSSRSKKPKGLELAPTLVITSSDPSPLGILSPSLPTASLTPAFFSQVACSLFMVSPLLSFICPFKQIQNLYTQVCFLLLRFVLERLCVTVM
Procedure, shortened: as §1

SPIB = SPIB (Homo sapiens, UniProt Q01892 1-262)
Procedure, shortened: as §1

ETV1 = ETV1 (Homo sapiens, UniProt P50549 1-477)
Procedure, shortened: as §1

EHF = molecular target: T3, EHF (Homo sapiens, UniProt Q9NZC4 1-300)
T3 sequence: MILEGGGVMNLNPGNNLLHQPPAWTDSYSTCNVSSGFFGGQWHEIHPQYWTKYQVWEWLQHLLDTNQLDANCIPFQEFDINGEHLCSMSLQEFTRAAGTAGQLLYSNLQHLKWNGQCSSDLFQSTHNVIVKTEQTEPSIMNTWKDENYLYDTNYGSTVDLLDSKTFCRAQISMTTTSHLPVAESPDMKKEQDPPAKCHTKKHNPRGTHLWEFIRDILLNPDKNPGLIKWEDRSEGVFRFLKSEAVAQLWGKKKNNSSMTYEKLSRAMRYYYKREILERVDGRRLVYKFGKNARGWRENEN
Procedure, shortened: as §1

ELF3 = molecular target: T4, ELF3 (Homo sapiens, UniProt P78545 1-371)
T4 sequence: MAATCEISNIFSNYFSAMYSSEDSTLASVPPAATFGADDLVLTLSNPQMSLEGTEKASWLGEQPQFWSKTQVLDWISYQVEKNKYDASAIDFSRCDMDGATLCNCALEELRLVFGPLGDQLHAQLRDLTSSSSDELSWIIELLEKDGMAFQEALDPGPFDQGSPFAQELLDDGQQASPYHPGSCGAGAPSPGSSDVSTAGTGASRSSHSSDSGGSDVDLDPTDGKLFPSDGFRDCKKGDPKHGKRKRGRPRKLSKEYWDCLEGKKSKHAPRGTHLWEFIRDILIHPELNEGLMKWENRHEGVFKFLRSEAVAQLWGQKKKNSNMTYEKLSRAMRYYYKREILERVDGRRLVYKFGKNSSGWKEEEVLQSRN
Procedure, shortened: as §1

ERG = molecular target: T5, ERG (Homo sapiens, UniProt P11308 1-479)
T5 sequence: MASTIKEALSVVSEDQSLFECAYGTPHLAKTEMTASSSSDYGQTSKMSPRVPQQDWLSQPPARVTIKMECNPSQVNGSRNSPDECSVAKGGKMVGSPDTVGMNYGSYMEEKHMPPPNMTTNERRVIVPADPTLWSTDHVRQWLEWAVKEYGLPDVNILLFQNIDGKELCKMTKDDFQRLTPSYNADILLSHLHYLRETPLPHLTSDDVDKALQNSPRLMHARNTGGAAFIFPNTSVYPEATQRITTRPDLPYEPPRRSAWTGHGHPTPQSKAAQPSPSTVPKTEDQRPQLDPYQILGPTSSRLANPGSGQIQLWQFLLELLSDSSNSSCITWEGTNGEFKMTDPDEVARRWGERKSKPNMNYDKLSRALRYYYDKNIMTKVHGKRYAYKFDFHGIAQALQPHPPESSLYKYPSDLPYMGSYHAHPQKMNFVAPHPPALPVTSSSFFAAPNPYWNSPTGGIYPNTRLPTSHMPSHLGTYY
Procedure, shortened: as §1

SPI1 = SPI1 (Homo sapiens, UniProt P17947 1-270)
Procedure, shortened: as §1

ETV7 = molecular target: T6, ETV7 (Homo sapiens, UniProt Q9Y603 1-341)
T6 sequence: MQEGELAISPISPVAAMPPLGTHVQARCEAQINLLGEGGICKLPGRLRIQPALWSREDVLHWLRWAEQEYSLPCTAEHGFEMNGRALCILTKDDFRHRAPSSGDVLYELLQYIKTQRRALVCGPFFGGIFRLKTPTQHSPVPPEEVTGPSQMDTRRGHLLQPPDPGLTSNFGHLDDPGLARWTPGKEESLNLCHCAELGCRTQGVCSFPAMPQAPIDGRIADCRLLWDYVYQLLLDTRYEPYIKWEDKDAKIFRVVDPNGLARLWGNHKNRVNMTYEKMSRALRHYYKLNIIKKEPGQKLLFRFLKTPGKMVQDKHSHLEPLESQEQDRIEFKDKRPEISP
Procedure, shortened: as §1

ELF5 = molecular target: T7, ELF5 (Homo sapiens, UniProt Q9UKW6-2 1-255)
T7 sequence: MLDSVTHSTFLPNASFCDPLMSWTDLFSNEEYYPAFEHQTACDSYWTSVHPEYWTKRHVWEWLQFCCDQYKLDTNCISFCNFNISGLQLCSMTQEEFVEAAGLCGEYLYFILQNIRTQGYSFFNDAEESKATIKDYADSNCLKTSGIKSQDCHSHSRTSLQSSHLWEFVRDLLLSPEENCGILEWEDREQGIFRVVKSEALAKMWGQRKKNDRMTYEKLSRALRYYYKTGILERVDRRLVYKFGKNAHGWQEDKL
Procedure, shortened: as §1

ETV6 = ETV6 (Homo sapiens, UniProt P41212 1-452)
Procedure, shortened: as §1

Sequence of SPIB (Q01892 whole entry): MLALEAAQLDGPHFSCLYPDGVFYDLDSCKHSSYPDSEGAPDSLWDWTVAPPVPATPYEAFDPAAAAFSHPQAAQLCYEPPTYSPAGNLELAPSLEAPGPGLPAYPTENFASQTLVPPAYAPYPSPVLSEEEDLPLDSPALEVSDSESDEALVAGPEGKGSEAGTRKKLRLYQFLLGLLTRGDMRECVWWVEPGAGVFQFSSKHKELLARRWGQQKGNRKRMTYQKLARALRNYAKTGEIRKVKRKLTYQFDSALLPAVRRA
Sequence of ETV6 (P41212 whole entry): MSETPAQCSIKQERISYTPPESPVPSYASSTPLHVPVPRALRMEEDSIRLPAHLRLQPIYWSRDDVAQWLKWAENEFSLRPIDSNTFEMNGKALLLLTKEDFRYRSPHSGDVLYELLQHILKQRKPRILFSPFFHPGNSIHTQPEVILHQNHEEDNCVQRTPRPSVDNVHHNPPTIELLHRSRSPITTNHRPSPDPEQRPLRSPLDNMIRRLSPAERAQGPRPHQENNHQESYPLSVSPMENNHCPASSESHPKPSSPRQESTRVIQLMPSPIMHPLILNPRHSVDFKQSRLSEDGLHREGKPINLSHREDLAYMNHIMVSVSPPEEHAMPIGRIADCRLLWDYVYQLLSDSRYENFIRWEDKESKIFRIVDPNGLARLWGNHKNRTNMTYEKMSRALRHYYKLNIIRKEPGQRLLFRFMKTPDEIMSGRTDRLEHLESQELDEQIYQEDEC
Sequence of ETV1 (P50549 whole entry): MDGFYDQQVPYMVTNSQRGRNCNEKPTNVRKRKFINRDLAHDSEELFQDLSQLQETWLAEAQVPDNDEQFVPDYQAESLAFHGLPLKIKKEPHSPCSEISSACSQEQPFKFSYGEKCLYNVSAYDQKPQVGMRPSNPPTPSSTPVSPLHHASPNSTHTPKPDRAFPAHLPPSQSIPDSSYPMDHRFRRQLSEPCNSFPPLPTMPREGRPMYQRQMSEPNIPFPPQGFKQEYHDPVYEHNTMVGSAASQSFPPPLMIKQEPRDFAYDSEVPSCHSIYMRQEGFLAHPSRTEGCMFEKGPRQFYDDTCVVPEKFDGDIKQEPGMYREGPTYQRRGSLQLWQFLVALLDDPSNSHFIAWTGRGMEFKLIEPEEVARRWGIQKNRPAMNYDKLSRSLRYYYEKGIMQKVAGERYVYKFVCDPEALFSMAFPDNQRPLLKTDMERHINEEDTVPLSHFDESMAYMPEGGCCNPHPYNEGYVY

Question: For ATGGGA, which binding signal (SPIC) is on record?
Answer: The binding signal was 1.05 fold enrichment (6-mer frequency, TF over GST control).

Question: Which results are given for TGTCAG?
Answer: binding signal (SPIC): 1 fold enrichment (6-mer frequency, TF over GST control); binding signal (ELK4): 1.02 fold enrichment (6-mer frequency, TF over GST control)

Question: Which results are given for GTGATG?
Answer: binding signal (SPIB): 1.04 fold enrichment (6-mer frequency, TF over GST control); binding signal (SPIC): 1.01 fold enrichment (6-mer frequency, TF over GST control); binding signal (ELK4): 1.18 fold enrichment (6-mer frequency, TF over GST control); binding signal (ETV1): 1.03 fold enrichment (6-mer frequency, TF over GST control)

Question: What does the source list for AGATAC?
Answer: binding signal (EHF): 1 fold enrichment (6-mer frequency, TF over GST control); binding signal (SPIC): 1.05 fold enrichment (6-mer frequency, TF over GST control); binding signal (ELF3): 1.01 fold enrichment (6-mer frequency, TF over GST control)

Question: What does the source list for AGGGAA?
Answer: binding signal (ERG): 1.02 fold enrichment (6-mer frequency, TF over GST control); binding signal (EHF): 1.04 fold enrichment (6-mer frequency, TF over GST control); binding signal (SPI1): 1.39 fold enrichment (6-mer frequency, TF over GST control); binding signal (SPIB): 1 fold enrichment (6-mer frequency, TF over GST control); binding signal (SPIC): 1.01 fold enrichment (6-mer frequency, TF over GST control); binding signal (ELF3): 1.01 fold enrichment (6-mer frequency, TF over GST control); binding signal (ETV7): 1.06 fold enrichment (6-mer frequency, TF over GST control); binding signal (ELF5): 1.24 fold enrichment (6-mer frequency, TF over GST control); binding signal (ETV6): 1.03 fold enrichment (6-mer frequency, TF over GST control)
